Measured values taken from the supplement of paper PMC4022240.
± gives the standard deviation.

Legend:
Assay in all cases: peptide microarray binding signal (635 nm), min-max normalized on array (fraction of array maximum); higher = stronger binding
Conditions in all cases: peptide region: H3 5-17
[1] = molecular target: T1, HaloTag-ATRX ADD domain (163-292)
T1 chain: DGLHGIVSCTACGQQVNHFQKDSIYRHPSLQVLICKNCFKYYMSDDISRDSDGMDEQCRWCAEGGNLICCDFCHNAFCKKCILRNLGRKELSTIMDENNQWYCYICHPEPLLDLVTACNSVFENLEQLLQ
How it was run: (§1)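 Arrays carried histone 13-mer peptide–cellulose conjugates printed in triplicate on nitrocellulose alongside a Cy3 tracer. After overnight blocking at 4°C, they were incubated for 1 h at 4°C with biotin-labelled HaloTag reader fusions (10 nM to 1 μM) plus streptavidin-Alexa Fluor 647, or with rabbit histone antibodies (1:10,000 to 1:2,000) plus anti-rabbit Alexa 647. Scanning on an Axon GenePix 4000B used 635 nm for signal and 532 nm for misprints. The binding signal reported is each triplicate's mean spot intensity after per-library min-max scaling.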

[2] = molecular target: HaloTag-ING2 PHD (mouse Ing2 200-280)
How it was run: as §1

[3] = molecular target: anti-H3K4me3 antibody ab8580
How it was run: as §1

[4] = molecular target: anti-H3K9me3 antibody ab8898
How it was run: as §1

[5] = peptide modifications: H3R8me2a, binder concentration: 1:2,000 dilution
[6] = peptide modifications: H3R8me2a, binder concentration: 1:10,000 dilution
[7] = peptide modifications: H3R8me2s, binder concentration: 1:2,000 dilution
[8] = peptide modifications: H3R8me2s, binder concentration: 1:10,000 dilution
[9] = peptide modifications: H3R8me2s H3S10ph, binder concentration: 1:2,000 dilution
[10] = peptide modifications: H3R8me2s H3S10ph, binder concentration: 1:10,000 dilution
[11] = peptide modifications: H3R8me2a H3T11ph, binder concentration: 1:2,000 dilution
[12] = peptide modifications: H3R8me2a H3T11ph, binder concentration: 1:10,000 dilution
[13] = peptide modifications: H3R8me2a H3K9me2, binder concentration: 1:2,000 dilution
[14] = peptide modifications: H3R8me2a H3K9me2, binder concentration: 1:10,000 dilution
[15] = peptide modifications: H3R8me2a H3K9me1, binder concentration: 1:2,000 dilution
[16] = peptide modifications: H3R8me2a H3K9me1, binder concentration: 1:10,000 dilution
[17] = peptide modifications: H3R8me2s H3K9me3, binder concentration: 1:2,000 dilution
[18] = peptide modifications: H3R8me2s H3K9me3, binder concentration: 1:10,000 dilution
[19] = peptide modifications: H3R8me1 H3T11ph, binder concentration: 1:2,000 dilution
[20] = peptide modifications: H3R8me1 H3T11ph, binder concentration: 1:10,000 dilution
[21] = peptide modifications: H3S10ph H3K14me1, binder concentration: 1:2,000 dilution
[22] = peptide modifications: H3S10ph H3K14me1, binder concentration: 1:10,000 dilution
[23] = peptide modifications: H3R8me2s H3K9me2, binder concentration: 1:2,000 dilution
[24] = peptide modifications: H3R8me2s H3K9me2, binder concentration: 1:10,000 dilution

In the case of QTARKSTGGKAPR [H3 5-17 Q T A Rme2a K S T G G K A P R], the “peptide microarray binding signal” value ([1]; peptide modifications: H3R8me2a, binder concentration: 50 nM) is reported as 0.00386 ± 0.00017, the “peptide microarray binding signal” value ([1]; peptide modifications: H3R8me2a, binder concentration: 500 nM) is reported as 0.00367 ± 0.00047 and the “peptide microarray binding signal” value ([2]; peptide modifications: H3R8me2a, binder concentration: 10 nM) is reported as 0.00346. The “peptide microarray binding signal” value ([2]; peptide modifications: H3R8me2a, binder concentration: 100 nM) was 0.0034 ± 0.00021, the “peptide microarray binding signal” value [3, 5] was 0.0114 ± 0.0019 and the “peptide microarray binding signal” value [3, 6] was 0.00793 ± 0.00067. The “peptide microarray binding signal” value [4, 5] was 0.00296 ± 0.00055 and the “peptide microarray binding signal” value [4, 6] was 0.00565 ± 0.0013.

With QTARKSTGGKAPR [H3 5-17 Q T A Rme2s K S T G G K A P R] the “peptide microarray binding signal” value ([1]; peptide modifications: H3R8me2s, binder concentration: 50 nM) was 0.00245 ± 0.00023, the “peptide microarray binding signal” value ([1]; peptide modifications: H3R8me2s, binder concentration: 500 nM) was 0.00352 ± 0.00033 and the “peptide microarray binding signal” value ([2]; peptide modifications: H3R8me2s, binder concentration: 10 nM) was 0.00412 ± 0.00015. The “peptide microarray binding signal” value ([2]; peptide modifications: H3R8me2s, binder concentration: 100 nM) was 0.00184 ± 6.7e-05, the “peptide microarray binding signal” value [3, 7] was 0.0129 ± 0.0069 and the “peptide microarray binding signal” value [3, 8] was 0.0128 ± 0.0042. The “peptide microarray binding signal” value [4, 7] was 0.00237 ± 0.00021 and the “peptide microarray binding signal” value [4, 8] was 0.00415 ± 0.00028.

In the case of QTARKSTGGKAPR [H3 5-17 Q T A Rme2s K Sph T G G K A P R], the “peptide microarray binding signal” value ([1]; peptide modifications: H3R8me2s H3S10ph, binder concentration: 50 nM) is reported as 0.00683 ± 0.0003, the “peptide microarray binding signal” value ([1]; peptide modifications: H3R8me2s H3S10ph, binder concentration: 500 nM) is reported as 0.0161 ± 0.0014 and the “peptide microarray binding signal” value ([2]; peptide modifications: H3R8me2s H3S10ph, binder concentration: 10 nM) is reported as 0.0274 ± 0.00033. The “peptide microarray binding signal” value ([2]; peptide modifications: H3R8me2s H3S10ph, binder concentration: 100 nM) was 0.0477 ± 0.0078, the “peptide microarray binding signal” value [3, 9] was 0.00423 ± 0.00039 and the “peptide microarray binding signal” value [3, 10] was 0.00548 ± 0.00014. The “peptide microarray binding signal” value [4, 9] was 0.00403 ± 0.0009 and the “peptide microarray binding signal” value [4, 10] was 0.00363 ± 0.00015.

QTARKSTGGKAPR [H3 5-17 Q T A Rme2a K S Tph G G K A P R] was tested, and the “peptide microarray binding signal” value ([1]; peptide modifications: H3R8me2a H3T11ph, binder concentration: 50 nM) was 0.00567 ± 0.00028, the “peptide microarray binding signal” value ([1]; peptide modifications: H3R8me2a H3T11ph, binder concentration: 500 nM) was 0.008 ± 0.00083 and the “peptide microarray binding signal” value ([2]; peptide modifications: H3R8me2a H3T11ph, binder concentration: 10 nM) was 0.0111 ± 0.00069. For the same binder, the “peptide microarray binding signal” value ([2]; peptide modifications: H3R8me2a H3T11ph, binder concentration: 100 nM) was 0.0171 ± 0.0015, the “peptide microarray binding signal” value [3, 11] was 0.00181 ± 0.00016 and the “peptide microarray binding signal” value [3, 12] was 0.00257 ± 6e-05. The “peptide microarray binding signal” value [4, 11] was 0.0287 ± 0.023 and the “peptide microarray binding signal” value [4, 12] was 0.00409 ± 0.0015.

In the case of QTARKSTGGKAPR [H3 5-17 Q T A Rme2a Kme2 S T G G K A P R], the “peptide microarray binding signal” value ([1]; peptide modifications: H3R8me2a H3K9me2, binder concentration: 50 nM) is reported as 0.007555 ± 2.4e-05, the “peptide microarray binding signal” value ([1]; peptide modifications: H3R8me2a H3K9me2, binder concentration: 500 nM) is reported as 0.0185 ± 0.0016 and the “peptide microarray binding signal” value ([2]; peptide modifications: H3R8me2a H3K9me2, binder concentration: 10 nM) is reported as 0.0456 ± 0.0053. For the same binder, the “peptide microarray binding signal” value ([2]; peptide modifications: H3R8me2a H3K9me2, binder concentration: 100 nM) was 0.0526 ± 0.0031, the “peptide microarray binding signal” value [3, 13] was 0.032 ± 0.0036 and the “peptide microarray binding signal” value [3, 14] was 0.0252 ± 0.0039. The “peptide microarray binding signal” value [4, 13] was 0.185 ± 0.023 and the “peptide microarray binding signal” value [4, 14] was 0.104 ± 0.0059.

In the case of QTARKSTGGKAPR [H3 5-17 Q T A Rme2a Kme S T G G K A P R], the “peptide microarray binding signal” value ([1]; peptide modifications: H3R8me2a H3K9me1, binder concentration: 50 nM) is reported as 0.0102 ± 0.00047, the “peptide microarray binding signal” value ([1]; peptide modifications: H3R8me2a H3K9me1, binder concentration: 500 nM) is reported as 0.0208 ± 0.00058 and the “peptide microarray binding signal” value ([2]; peptide modifications: H3R8me2a H3K9me1, binder concentration: 10 nM) is reported as 0.0329 ± 0.0037. The “peptide microarray binding signal” value ([2]; peptide modifications: H3R8me2a H3K9me1, binder concentration: 100 nM) was 0.0496 ± 0.0052, the “peptide microarray binding signal” value [3, 15] was 0.0224 ± 0.003 and the “peptide microarray binding signal” value [3, 16] was 0.0247 ± 0.0017. The “peptide microarray binding signal” value [4, 15] was 0.0228 ± 0.0036 and the “peptide microarray binding signal” value [4, 16] was 0.0159 ± 0.0016.

In the case of QTARKSTGGKAPR [H3 5-17 Q T A Rme2s Kme3 S T G G K A P R], the “peptide microarray binding signal” value ([1]; peptide modifications: H3R8me2s H3K9me3, binder concentration: 50 nM) is reported as 0.00251 ± 0.00011, the “peptide microarray binding signal” value ([1]; peptide modifications: H3R8me2s H3K9me3, binder concentration: 500 nM) is reported as 0.00471 ± 9.5e-05 and the “peptide microarray binding signal” value ([2]; peptide modifications: H3R8me2s H3K9me3, binder concentration: 10 nM) is reported as 0.00979 ± 0.00031. The “peptide microarray binding signal” value ([2]; peptide modifications: H3R8me2s H3K9me3, binder concentration: 100 nM) was 0.0103 ± 0.00024, the “peptide microarray binding signal” value [3, 17] was 0.0199 ± 0.0017 and the “peptide microarray binding signal” value [3, 18] was 0.0138 ± 0.0027. The “peptide microarray binding signal” value [4, 17] was 0.094 ± 0.0025 and the “peptide microarray binding signal” value [4, 18] was 0.0691 ± 0.0084.

With QTARKSTGGKAPR [H3 5-17 Q T A Rme K S Tph G G K A P R] the “peptide microarray binding signal” value ([1]; peptide modifications: H3R8me1 H3T11ph, binder concentration: 50 nM) was 0.00818 ± 0.0006, the “peptide microarray binding signal” value ([1]; peptide modifications: H3R8me1 H3T11ph, binder concentration: 500 nM) was 0.017 ± 0.0013 and the “peptide microarray binding signal” value ([2]; peptide modifications: H3R8me1 H3T11ph, binder concentration: 10 nM) was 0.0191 ± 0.0015. The “peptide microarray binding signal” value ([2]; peptide modifications: H3R8me1 H3T11ph, binder concentration: 100 nM) was 0.042 ± 0.0045, the “peptide microarray binding signal” value [3, 19] was 0.00244 ± 0.00022 and the “peptide microarray binding signal” value [3, 20] was 0.00428 ± 0.00027. For the same binder, the “peptide microarray binding signal” value [4, 19] was 0.0103 ± 0.012 and the “peptide microarray binding signal” value [4, 20] was 0.012 ± 0.01.

QTARKSTGGKAPR [H3 5-17 Q T A R K Sph T G G Kme A P R] was tested, and the “peptide microarray binding signal” value ([1]; peptide modifications: H3S10ph H3K14me1, binder concentration: 50 nM) was 0.00426 ± 0.0003, the “peptide microarray binding signal” value ([1]; peptide modifications: H3S10ph H3K14me1, binder concentration: 500 nM) was 0.007715 ± 7.2e-05 and the “peptide microarray binding signal” value ([2]; peptide modifications: H3S10ph H3K14me1, binder concentration: 10 nM) was 0.00424 ± 0.00075. The “peptide microarray binding signal” value ([2]; peptide modifications: H3S10ph H3K14me1, binder concentration: 100 nM) was 0.0102 ± 0.0023, the “peptide microarray binding signal” value [3, 21] was 0.000396 ± 7e-06 and the “peptide microarray binding signal” value [3, 22] was 0.000399. The “peptide microarray binding signal” value [4, 21] was 0.00077 ± 4.1e-05 and the “peptide microarray binding signal” value [4, 22] was 0.000404 ± 4.4e-06.

QTARKSTGGKAPR [H3 5-17 Q T A Rme2s Kme2 S T G G K A P R] was tested, and the “peptide microarray binding signal” value ([1]; peptide modifications: H3R8me2s H3K9me2, binder concentration: 50 nM) was 0.00545 ± 0.0001, the “peptide microarray binding signal” value ([1]; peptide modifications: H3R8me2s H3K9me2, binder concentration: 500 nM) was 0.00886 ± 0.00071 and the “peptide microarray binding signal” value ([2]; peptide modifications: H3R8me2s H3K9me2, binder concentration: 10 nM) was 0.0168 ± 0.00063. The “peptide microarray binding signal” value ([2]; peptide modifications: H3R8me2s H3K9me2, binder concentration: 100 nM) was 0.0228 ± 0.0012, the “peptide microarray binding signal” value [3, 23] was 0.0112 ± 0.0011 and the “peptide microarray binding signal” value [3, 24] was 0.0122 ± 0.002. The “peptide microarray binding signal” value [4, 23] was 0.0214 ± 0.0029 and the “peptide microarray binding signal” value [4, 24] was 0.0131 ± 0.00022.
